According to PubChem BioAssay (NCATS):
Results filed as inconclusive are left out. Unmarked numbers belong to inactive results. Calls follow the shape of the dose curve; as a rule, active = well fitted cell-killing curve with a large enough effect; inconclusive = small, poorly fitted or top-dose-only effect; inactive = flat fitted curve, though single readings scatter.

Test: Cell Viability - LYMP2-019 (AID 973);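 also: 0% = DMSO alone and full effect = 92 µM tetraoctylammonium bromide; nearly all actives have a fitted effect of over 55% in size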
Settings: LYMP2-019 lymphoblastoid cell line viability; series mostly up to 92.2 µM; activity change, negative = cytotoxicity: at the top concentration
Description: NIH Chemical Genomics Center [NCGC]
NIH Molecular Libraries Screening Centers Network [MLSCN]
National Institutes of Environmental Health Sciences [NIEHS]
National Toxicology Program [NTP]
We have developed a 1536-well cell-based assay for quantitative high throughput screening (qHTS) against a number of cell lines to determine in vitro cytotoxicity of small molecules. This particular assay uses a human lymphoblastoid cell line (LYMP2-019) purchased from Coriell Institute for Medical Research.
NCGC Assay Protocol Summary:
The CellTiter-Glo luminescent cell viability assay (Promega) is a homogeneous method to measure the number of viable cells in culture. The end point readout of this assay is based on quantitation of intracellular ATP, an indicator of metabolic activity, using the luciferase reaction. Luciferase catalyzes the oxidation of beetle Luciferin to oxyluciferin and light in the presence of ATP. The luminescent signal is proportional to amount of ATP present.
Using the CellTiter-Glo luminescent cell viability assay, the amount of cellular ATP was measured in the lymphoblastoid cell line with complete culture medium following compound treatment for 24 hours. The assay was performed in opaque white Kalypsys 1536-well plates. In the screen, tetraoctylammonium bromide was used as positive control. Library compounds were measured for their ability to cause acute toxicity in the cell line, as reflected by a decrease in intracellular ATP levels, in a concentration-dependent manner. […] AC50 values were determined from concentration-response data modeled with the standard Hill equation.
qHTS protocol for CellTiter Glo lymphoblastoid cellular assay
[Step] [Parameter] [Value] [Description]
1. Reagent; 5 uL; 2500 lymphoblastoid cells/well
2. Time; 5 hr; 37 C incubation
4. Controls; 23 nL; Tetraoctylammonium bromide 6.4pM to 92 uM
5. Time; 24 hr; 37 C incubation
6. Reagent; 5 uL; CellTiter Glo reagent
7. Time; 30 min; Room Temperature
8. Detection; Luminescence; Viewlux plate reader
Keywords: cell viability, cytotoxicity, lymphoblastoid cell line, luminescence, NTPHTS, NTPHTS_NCGC, NIEHS, DSSTox, MLSMR, MLSCN, NIH Roadmap, qHTS, NCGC
In the case of `C/C=C/c1ccc(O)c(OC)c1`, the “activity change, negative = cytotoxicity” value is reported as -9.09%. In the case of `NC(=O)c1ccccc1O`, the “activity change, negative = cytotoxicity” value is reported as -6.62%. In the case of `CCOc1ccccc1C(N)=O`, the “activity change, negative = cytotoxicity” value is reported as -8.09%. In the case of `CCOc1ccc(NC(C)=O)cc1`, the “activity change, negative = cytotoxicity” value is reported as -6.12%. With `COc1cc([C@H]2Oc3cc([C@H]4Oc5cc(O)cc(O)c5C(=O)[C@@H]4O)ccc3O[C@@H]2CO)ccc1O` the “activity change, negative = cytotoxicity” value was -6.06%. For `OC[C@H]1O[C@@H]2O[C@H]3[C@H](O)[C@@H](O)[C@@H](O[C@H]4[C@H](O)[C@@H](O)[C@@H](O[C@H]5[C@H](O)[C@@H](O)[C@@H](O[C@H]6[C@H](O)[C@@H](O)[C@@H](O[C@H]7[C@H](O)[C@@H](O)[C@@H](O[C@H]8[C@H](O)[C@@H](O)[C@@H](O[C@H]1[C@H](O)[C@H]2O)O[C@@H]8CO)O[C@@H]7CO)O[C@@H]6CO)O[C@@H]5CO)O[C@@H]4CO)O[C@@H]3CO`, the “activity change, negative = cytotoxicity” value was -0.685%. With `COc1ccc(C(=O)c2ccccc2)c(O)c1` the “activity change, negative = cytotoxicity” value was -6.29%. With `COc1ccc(C(Cl)=C(c2ccc(OC)cc2)c2ccc(OC)cc2)cc1` the “activity change, negative = cytotoxicity” value was -24.6%. With `CCCCC(CC)COC(=O)c1ccc(N(C)C)cc1` (stereo not drawn) the “activity change, negative = cytotoxicity” value was -5.89%. For `O=C(O)c1ccc(S(=O)(=O)N(Cl)Cl)cc1`, the “activity change, negative = cytotoxicity” value was -8.03%. With `CCCN(CCC)S(=O)(=O)c1ccc(C(=O)O)cc1` the “activity change, negative = cytotoxicity” value was -3.38%. With `C=C[C@H]1CN2CC[C@H]1C[C@@H]2[C@@H](O)c1ccnc2ccc(OC)cc12` the “activity change, negative = cytotoxicity” value was -15.6%. In the case of `NCCNc1cccc2ccccc12`, the “activity change, negative = cytotoxicity” value is reported as -23.6%.
